Results as given in PubChem BioAssay (NCATS).
Results filed as inconclusive are left out. A call without a number means that no potency is given here. A number with no mark means an inactive call. The source made the active and inactive calls. The call rests on the fitted dose curve; in most records, active means well fitted inhibition curve with a large enough effect; inconclusive means small, poorly fitted or top-dose-only effect; inactive means flat fitted curve, though single readings scatter.

target: Calcium and integrin-binding protein 1 (Homo sapiens) (UniProt Q99828); test: Primary qHTS for Identification of Calcium Integrin Binding Protein 1 (CIB1) Competitor (AID 1508620); conditions: CIB1-GST / FITC-alphaIIb peptide fluorescence polarization; series mostly up to 57.7 µM;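 further: GST tagged CIB1 binding a fluorescein labelled alphaIIb integrin peptide tracer; top concentration of the series differs between compounds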
Summary of the method: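 Fluorescence polarization competition: CIB1-GST (1 uM final) preincubated with compound 15 min at room temperature, then FITC-labeled alphaIIb peptide (100 nM final) added for another 15 min. Polarization read at Ex 480/Em 540.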

Chain of Calcium and integrin-binding protein 1 (Homo sapiens) (Q99828 whole entry, looked up): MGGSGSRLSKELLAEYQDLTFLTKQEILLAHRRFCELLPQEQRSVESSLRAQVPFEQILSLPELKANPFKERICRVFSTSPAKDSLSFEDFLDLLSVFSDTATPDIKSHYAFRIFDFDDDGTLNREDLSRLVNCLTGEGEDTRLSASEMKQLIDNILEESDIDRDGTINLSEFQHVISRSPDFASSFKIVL

Question: With `COc1ccc2cc(OCC3(C(=O)O)CN(C(=O)c4ccc(F)cc4)C3)ccc2c1` as the compound, how does the Potency read?
Answer: inactive

Question: How did the Potency turn out when `COc1cccc(-c2ccc([C@@H](Oc3cc(-c4ccc(C[C@H](N)C(=O)O)cc4)nc(N)n3)C(F)(F)F)cc2)c1` was run?
Answer: inactive

Question: For `COc1cc(C(O)C(CO)Oc2ccc(CCCO[C@@H]3O[C@@H](C)[C@H](O)[C@@H](O)[C@H]3O)cc2OC)ccc1O` (some centres undefined), which Potency is on record?
Answer: inactive

Question: With `CC[C@H]1OC(=O)C[C@@H](O)[C@H](C)[C@@H](O[C@@H]2O[C@H](C)[C@@H](O)[C@H](N(C)C)[C@H]2O)[C@@H](CCN2C[C@H](C)C[C@H](C)C2)C[C@@H](C)C(=O)/C=C/C(C)=C/[C@@H]1CO[C@@H]1O[C@H](C)[C@@H](O)[C@@H](OC)[C@H]1OC` as the compound, how does the Potency read?
Answer: inactive

Question: `C=C1[C@@H]2CC[C@@]3(C)[C@H](c4ccoc4)OC(=O)C[C@]13O[C@H]1CC(=O)C(C)(C)[C@H](CC(=O)OC)[C@]12C` was tested. Which Potency did it give?
Answer: inactive

Question: For `CC1=CC(=O)C[C@H]2[C@@H]1CC[C@@H](C)[C@]21CO[C@H](c2ccoc2)C1=O`, which Potency is on record?
Answer: inactive

Question: For `COc1cc(C[C@H]2COC(=O)[C@@H]2Cc2ccc(O)c(OC)c2)ccc1O`, which Potency is on record?
Answer: inactive

Question: Which Potency does the source give for `C(#Cc1cccc(CN2CCOCC2)c1)CCN1CCCCC1` here?
Answer: inactive

Question: For `C[C@@H]1O[C@@H](O[C@H]2[C@H](OC(=O)[C@]34CCC(C)(C)C[C@H]3C3=CCC5[C@@]6(C)CC[C@H](O[C@@H]7O[C@H](CO[C@@H]8OC[C@H](O)[C@H](O)[C@H]8O)[C@@H](O)[C@H](O)[C@H]7O)C(C)(C)C6CC[C@@]5(C)[C@]3(C)C[C@H]4O)OC[C@@H](O)[C@@H]2O)[C@H](O)[C@H](O)[C@H]1O[C@@H]1OC[C@H](O)[C@H](O[C@@H]2OC[C@@H](O)[C@H](O)[C@H]2O)[C@H]1O` (some centres undefined), which activity change, negative = inhibition is on record?
Answer: 0.282% [at 12.4 µM]

Question: Which Potency does the source give for `COC(=O)C1=CO[C@@H](O[C@@H]2O[C@H](COC(=O)/C=C/c3cc(OC)c(O)c(OC)c3)[C@@H](O)[C@H](O)[C@H]2O)[C@@H]2C(CO)=CC[C@H]12` here?
Answer: inactive

Question: `CCC[C@@H]1C[C@@H](C(=O)N[C@@H]([C@H]2O[C@H](SC)[C@H](OP(=O)(O)O)[C@@H](O)[C@H]2O)[C@H](C)Cl)N(C)C1` was tested. Which Potency did it give?
Answer: inactive

Question: With `CCOC(=O)[C@H](CCc1ccccc1)N[C@@H](C)C(=O)N1C2CCCCC2C[C@H]1C(=O)O` (some centres undefined) as the compound, how does the Potency read?
Answer: inactive

Question: How did the Potency turn out when `CC(=O)OC[C@]12[C@H](OC(C)=O)C(=O)[C@@H]3[C@@H](OC(C)=O)[C@@]14O[C@@]3(C)COC(=O)c1cccnc1[C@@H](C)[C@H](C)C(=O)O[C@@H]([C@H](OC(C)=O)[C@@H]2OC(C)=O)[C@]4(C)O` was run?
Answer: inactive

Question: For `CC1CCC2(C(=O)OC3OC(CO)C(O)C(O)C3O)CCC3(C)C(=CCC4C5(C)CC(O)C(O)C(C)(C(=O)O)C5CCC43C)C2C1(C)O` (centres undefined), which Potency is on record?
Answer: inactive

Question: Which Potency does the source give for `O=C(NCC(=O)N1CC[C@H](NC2CCC(O)(c3ccc(-c4ncccn4)cn3)CC2)C1)c1cccc(C(F)(F)F)c1` (some centres undefined) here?
Answer: inactive

Question: Which Potency does the source give for `C/C=C(\C)C(=O)OC[C@H]1O[C@H](O[C@H]2O[C@H](CO)[C@@H](OC(=O)/C(C)=C/C)[C@H](O)[C@H]2O[C@@H]2O[C@H](CO)[C@@H](O)[C@H](O)[C@H]2O)[C@H](O[C@@H]2O[C@H](CO)[C@@H](O)[C@H](O)[C@H]2O)[C@@H](O)[C@@H]1O` here?
Answer: inactive

Question: With `CCC(=O)O[C@]1(C(=O)CCl)[C@@H](C)C[C@H]2[C@@H]3C[C@H](F)C4=CC(=O)C=C[C@]4(C)[C@@]3(F)[C@@H](O)C[C@@]21C` as the compound, how does the Potency read?
Answer: inactive

Question: For `CCOC(=O)c1c(C)nn(-c2cccc([N+](=O)[O-])c2)c1C`, which Potency is on record?
Answer: inactive

Question: With `COC(=O)c1ccc(O[C@@H]2O[C@H](CO)[C@@H](O)[C@H](O)[C@H]2O)c(OC)c1` as the compound, how does the Potency read?
Answer: inactive

Question: With `O=C1C[C@@H](c2ccc(O)cc2)Oc2cc(O)ccc21` as the compound, how does the Potency read?
Answer: inactive

Question: Which Potency does the source give for `O=C(/C=C/c1ccc(O)cc1)OCC1=C[C@@H](O)[C@@H]2C=CO[C@@H](O[C@@H]3O[C@H](CO)[C@@H](O)[C@H](O)[C@H]3O)[C@H]12` here?
Answer: inactive

Question: For `CC(=O)O[C@H]1[C@H](Oc2ccccc2COC(=O)C2(O)C=CCCC2=O)O[C@H](CO)[C@@H](O)[C@@H]1O` (some centres undefined), which Potency is on record?
Answer: inactive

Question: With `C=C1[C@@H]2[C@H]3OC(=O)C(=C)[C@@H]3CC[C@@](C)(O)[C@@H]2C[C@@H]1O[C@@H]1O[C@H](CO)[C@@H](O)[C@H](O)[C@H]1O` as the compound, how does the Potency read?
Answer: inactive

Question: How did the Potency turn out when `CC1=CCC2C(C)(CO)CCCC2(CO)C1CO` (centres undefined) was run?
Answer: inactive
